Sampled rows, rich in hits. Any-hit rate of the full collection: about 2.6%.
HEK293 tox: cytotoxicity in counter-screen for GLP-1R inverse agonists; 0.13% of 410,000 active; HEK293 cAMP-luciferase reporter cells, luminescence, 24 h; AID 624418; Potency, µM (series often up to 38.3 µM), without a hit: top-dose activity change, negative = inhibition, most hits filed as inhibitors;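 note: loss of luciferase light is scored as toxicity; % is set by controls: 0 for no effect and ±100 for the full control effect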
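Seeding density was 200 cells/uL; after overnight-length (12 h) culture, 23 nL compounds went on for 24 h at 37 °C. Readout used a luciferase detection reagent, luminescence taken after 12 min at room temperature.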
GLP1R ag: agonists of human GLP-1 receptor; HEK293 GLP-1R CRE-luciferase, luminescence, 4-6 h; cells express a hypersensitive GLP-1R form; Potency, µM (highest dose often 45.6 µM), inactives show at the highest dose activation, most hits filed as activators; 0.007% of 380,000 active; AID 624172; note: % of control where 0% means no effect
Target sequence (P43220 whole entry, looked up): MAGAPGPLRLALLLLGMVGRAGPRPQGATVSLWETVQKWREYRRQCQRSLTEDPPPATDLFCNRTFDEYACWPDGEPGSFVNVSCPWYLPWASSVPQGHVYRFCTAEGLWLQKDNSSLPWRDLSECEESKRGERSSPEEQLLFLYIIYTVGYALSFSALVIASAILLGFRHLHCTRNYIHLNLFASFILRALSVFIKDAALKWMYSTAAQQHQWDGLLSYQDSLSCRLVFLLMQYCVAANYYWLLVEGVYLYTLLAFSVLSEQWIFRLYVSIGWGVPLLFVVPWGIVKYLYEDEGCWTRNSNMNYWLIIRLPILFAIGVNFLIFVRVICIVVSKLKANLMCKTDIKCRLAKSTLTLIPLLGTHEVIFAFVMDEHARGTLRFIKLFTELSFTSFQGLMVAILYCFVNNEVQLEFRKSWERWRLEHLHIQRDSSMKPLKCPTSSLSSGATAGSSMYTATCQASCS
BRCA1 expr act: increases BRCA1 expression | MCF7-BRCA1-FFLuc reporter, luminescence, 48 h; response scale: scaled: vehicle 0%, 10 µM genistein 100% | Potency, µM (series often up to 46.1 µM), for inactives: at the top dose activation, usual class: activators | 1.1% of 380,000 active; note: nearly all actives have a fitted effect of over 80% in size
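Compounds are tested at multiple concentrations on MCF7 BRCA1-luciferase reporter cells seeded at 2000 per well; after 48 h, a single luminescence end-point is taken and curves fitted to the normalized data.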
GLP1R inv ag: GLP-1 receptor (human) inverse agonism | P43220 | HEK293 GLP-1R CRE-luciferase, luminescence, 24 h; GLP-1R form is constitutively active | Potency, µM (series often up to 38.3 µM), for inactives: at the highest dose activity change, negative = inhibition, usual class: inhibitors | 1.6% of 410,000 active | AID 624417; note: % is set by controls: 0 for no effect and ±100 for the full control effect; nearly all actives have a fitted effect of over 55% in size
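Inverse agonists were sought by their lowering of basal cAMP reporter luciferase output in HEK293 cells stably carrying constitutively active human GLP-1R, after 24 h compound treatment.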
* = called active by the depositor; [ ] = another dose, or the depositor's remark. Calls come from the whole dose curve; as a rule, active = well fitted curve in the direction sought with a large enough effect; inconclusive = small, poorly fitted or top-dose-only effect, or another doubt; inactive = no such curve, though single readings can be large; an effect the other way counts as inactive or inconclusive. Potency is the fitted concentration of half-maximal effect.

Results for Cc1ccc(NS(=O)(=O)c2ccc(C(=O)N3CCCN(C)CC3)cc2)cc1 ?
HEK293 tox: 0%; GLP1R ag: 0%; BRCA1 expr act: -10%; GLP1R inv ag: 5.6µM*

Results for O=C(NCCNCCO)c1c(O)c2cccc3c2n(c1=O)CCC3 ?
HEK293 tox: -3%; GLP1R ag: -3%; BRCA1 expr act: 16%; GLP1R inv ag: inconclusive

What do the screens show for `CCOc1cc(/C=N/O)ccc1OS(=O)(=O)c1ccc(C)cc1`?
HEK293 tox: -5%; GLP1R ag: 11%; BRCA1 expr act: 1%; GLP1R inv ag: inconclusive

Results for CSc1ccc(/C=N/N(C)S(=O)(=O)c2ccc(C)cc2)cc1 ?
HEK293 tox: -4%; GLP1R ag: 11%; BRCA1 expr act: -29%; GLP1R inv ag: inconclusive

What do the screens show for `O=C(C=C=Nc1ccccc1)C(=O)N=C=Cc1ccccc1`?
HEK293 tox: 13µM*; GLP1R ag: 0%; BRCA1 expr act: -73%; GLP1R inv ag: inconclusive

How did O=C(Nc1cc(Cl)cc(Cl)c1)C(c1ccccc1)N1CCCCC1 (centres undefined) do in these assays?
HEK293 tox: 7%; GLP1R ag: 0%; BRCA1 expr act: -46%; GLP1R inv ag: 2.2µM*

Results for COc1cccc(-c2csc(NNC(=O)c3cccs3)n2)c1 ?
HEK293 tox: inconclusive; GLP1R ag: -7%; BRCA1 expr act: -3%; GLP1R inv ag: inconclusive

How did CCN=c1scc(-c2ccco2)n1/N=C/c1ccc(OC)c(O)c1 do in these assays?
HEK293 tox: -20%; GLP1R ag: 7%; BRCA1 expr act: 6.3µM*; GLP1R inv ag: 17%

What do the screens show for `Cc1ccccc1C(=O)Nc1nnc(-c2ccncc2)o1`?
HEK293 tox: 2%[7.66 µM]; GLP1R ag: 0%; BRCA1 expr act: -6%; GLP1R inv ag: 10%[7.66 µM]

What do the screens show for `O=C(CCn1cnc2onc(-c3ccc(F)cc3)c2c1=O)Nc1ccc(F)c(Cl)c1`?
HEK293 tox: -10%; GLP1R inv ag: 13µM*

What do the screens show for `COc1ccc(-c2cc([C@H]3[C@@H]4C=CCC[C@@]4(C)C(=O)N3Cc3ccccc3)ccc2F)cc1`?
HEK293 tox: 4%; GLP1R ag: 6%; BRCA1 expr act: -21%; GLP1R inv ag: 10µM*

How did O=C(/C=C/Nc1ccccc1)c1ccccc1 do in these assays?
HEK293 tox: -9%; GLP1R ag: -40%; BRCA1 expr act: inconclusive; GLP1R inv ag: inconclusive

How did Nc1nnc(SCCOc2ccccc2)s1 do in these assays?
HEK293 tox: -12%; GLP1R ag: -7%; BRCA1 expr act: 11%; GLP1R inv ag: 7%

How did COc1ccc(N2CCN(S(=O)(=O)CCNC(=O)C3CC3)CC2)cc1 do in these assays?
HEK293 tox: 4%; GLP1R ag: 2%; BRCA1 expr act: 8%; GLP1R inv ag: 7%

Results for CSc1ccc(/C=C/C(=O)N2CCCN(C)CC2)cc1 ?
HEK293 tox: 3%; GLP1R ag: 11%; BRCA1 expr act: 8.9µM*; GLP1R inv ag: inconclusive

How did O=C(/C=C/c1ccc(Cl)cc1Cl)Nc1cccc(S(=O)(=O)NC2=NCCC2)c1 do in these assays?
HEK293 tox: -5%; GLP1R ag: 0%; BRCA1 expr act: inconclusive; GLP1R inv ag: inconclusive

Results for COc1cccc(CNC(=O)c2oc3c(c2C)-c2nn(Cc4cccc(Cl)c4)cc2CC3)c1 ?
HEK293 tox: 12%; GLP1R inv ag: 11µM*

What do the screens show for `O=C(O)c1ccc(-n2ncc3c2/C(=C\c2cccc([N+](=O)[O-])c2)CC3)cc1`?
HEK293 tox: -1%; GLP1R ag: -1%; BRCA1 expr act: 68%; GLP1R inv ag: 42%

Results for O=C(NC1CCCCC1)c1ccccc1-c1ccccc1 ?
HEK293 tox: 4%; GLP1R ag: 1%; BRCA1 expr act: 20%; GLP1R inv ag: -35%

How did O/N=C/c1ccc(OCc2ccccc2)c(Cl)c1 do in these assays?
HEK293 tox: -16%; GLP1R ag: 21%; BRCA1 expr act: 10µM*; GLP1R inv ag: inconclusive

What do the screens show for `COc1cc(/C=C/c2cc(C(=O)O)c3ccccc3n2)ccc1OC(F)F`?
HEK293 tox: 6%; GLP1R ag: 1%; BRCA1 expr act: 2.5µM*; GLP1R inv ag: 7%

How did COc1ccc(Cl)cc1NC(=O)CSc1nnc(C2CC2)n1N do in these assays?
HEK293 tox: -7%; GLP1R ag: 1%; BRCA1 expr act: -18%; GLP1R inv ag: 7%

Results for Cc1scc(C(=O)N/N=C/c2ccc(Cl)s2)c1C ?
HEK293 tox: -22%; GLP1R ag: 0%; BRCA1 expr act: 7.1µM*; GLP1R inv ag: inconclusive

Results for COc1ccc(CCNc2ncccc2C#N)cc1OC ?
HEK293 tox: -4%; GLP1R ag: 24%; BRCA1 expr act: 4µM*; GLP1R inv ag: 38%

How did Cc1ccc(C2CC(c3ccc(Br)cc3)=NN2C(=O)CSC2=NN3CCCC(=O)N=C3S2)cc1 (centres undefined) do in these assays?
HEK293 tox: -17%; GLP1R ag: -1%; BRCA1 expr act: -36%; GLP1R inv ag: 4.5µM*

What do the screens show for `CC(OC(=O)c1cccs1)C(=O)NC1CCCCC1C` (centres undefined)?
HEK293 tox: 0%; GLP1R ag: 6%; BRCA1 expr act: 1%; GLP1R inv ag: -27%

What do the screens show for `c1ccc(CNn2nnc3ccccc32)cc1`?
HEK293 tox: 4%; GLP1R ag: 1%; BRCA1 expr act: 5µM*; GLP1R inv ag: 5%

How did CN(C)c1ccc(N=Cc2ccnc3ccccc23)cc1 do in these assays?
BRCA1 expr act: 0%

How did O=[N+]([O-])c1ccc(Nc2ccc(F)cc2)nc1 do in these assays?
HEK293 tox: -28%; GLP1R ag: 7%; BRCA1 expr act: 18%; GLP1R inv ag: -24%

How did CCO[C@@H](Cc1ccc(OCCc2ccc(OS(C)(=O)=O)cc2)cc1)C(=O)O do in these assays?
GLP1R ag: 7%

How did Cc1ccc(N2CC(NC(=O)c3ccco3)CC2=O)cc1 (centres undefined) do in these assays?
HEK293 tox: 0%; GLP1R inv ag: 21%

What do the screens show for `O=C(NS(=O)(=O)Oc1ccc(F)c(Cl)c1)OC[C@@H]1CCCN2CCCCC12` (some centres undefined)?
HEK293 tox: 6%; GLP1R ag: 8%; BRCA1 expr act: -22%; GLP1R inv ag: 6%

Results for Cc1ccc(CNCC(=O)Nc2ccc(N3CCOCC3)cc2)cc1 ?
HEK293 tox: -2%; GLP1R ag: 6%; BRCA1 expr act: -21%; GLP1R inv ag: -1%

Screens from PubChem BioAssay.
